Screens deposited in PubChem BioAssay by National Center for Advancing Translational Sciences (NCATS).
In the library only some 2.8% were active in any assay of this set; here they are far more common.
SNCA viab count: counter-screen for SNCA expression inhibitors: cell viability | Potency, µM (titrated, usually from 57.1 µM), without a hit: top-dose activity change, negative = cytotoxicity, hits mostly cytotoxic | HEK-293-SNCA-luc viability, GF-AFC fluorescence, 24 h | actives 0.12% (n = 150,000);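 note: potency is the fitted concentration of half-maximal effect; 0% = DMSO-treated cells and -100% = medium-only wells without cells; nearly all actives have a fitted effect of over 30% in size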
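Cytotoxicity counterscreen: after 24 h compound treatment of genome-edited SNCA-luciferase HEK-293 cells, live-cell protease substrate GF-AFC read by fluorescence after 30 min; activity scaled between DMSO (0%) and medium-only (-100%), curves Hill-fitted.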
SNCA expr inhib: inhibitors of alpha-synuclein (SNCA) gene expression. HEK-293 SNCA-luciferase knock-in, luminescence, 24 h. Potency, µM (doses to about 57.2 µM), inactives show at the highest dose activity change, negative = inhibition, actives largely listed as inhibitors. actives 0.17% (n = 140,000). AID 1671194;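 note: potency is the fitted concentration of half-maximal effect; plate controls were DMSO cells for no effect and cell-free wells for full effect; nearly all actives have a fitted effect of over 45% in size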
KDM5B inh: blocks human KDM5B histone demethylase activity; actives 2.6% (n = 220,000); Potency, µM (titrated, usually from 57.7 µM), usual class: inhibitors; KDM5B demethylase, FDH-coupled NADH fluorescence (FDH is formaldehyde dehydrogenase); note: potency is the fitted concentration of half-maximal effect; 0% is about no effect; nearly all actives have a fitted effect of over 70% in size
Target sequence (Q9UGL1 whole entry, looked up): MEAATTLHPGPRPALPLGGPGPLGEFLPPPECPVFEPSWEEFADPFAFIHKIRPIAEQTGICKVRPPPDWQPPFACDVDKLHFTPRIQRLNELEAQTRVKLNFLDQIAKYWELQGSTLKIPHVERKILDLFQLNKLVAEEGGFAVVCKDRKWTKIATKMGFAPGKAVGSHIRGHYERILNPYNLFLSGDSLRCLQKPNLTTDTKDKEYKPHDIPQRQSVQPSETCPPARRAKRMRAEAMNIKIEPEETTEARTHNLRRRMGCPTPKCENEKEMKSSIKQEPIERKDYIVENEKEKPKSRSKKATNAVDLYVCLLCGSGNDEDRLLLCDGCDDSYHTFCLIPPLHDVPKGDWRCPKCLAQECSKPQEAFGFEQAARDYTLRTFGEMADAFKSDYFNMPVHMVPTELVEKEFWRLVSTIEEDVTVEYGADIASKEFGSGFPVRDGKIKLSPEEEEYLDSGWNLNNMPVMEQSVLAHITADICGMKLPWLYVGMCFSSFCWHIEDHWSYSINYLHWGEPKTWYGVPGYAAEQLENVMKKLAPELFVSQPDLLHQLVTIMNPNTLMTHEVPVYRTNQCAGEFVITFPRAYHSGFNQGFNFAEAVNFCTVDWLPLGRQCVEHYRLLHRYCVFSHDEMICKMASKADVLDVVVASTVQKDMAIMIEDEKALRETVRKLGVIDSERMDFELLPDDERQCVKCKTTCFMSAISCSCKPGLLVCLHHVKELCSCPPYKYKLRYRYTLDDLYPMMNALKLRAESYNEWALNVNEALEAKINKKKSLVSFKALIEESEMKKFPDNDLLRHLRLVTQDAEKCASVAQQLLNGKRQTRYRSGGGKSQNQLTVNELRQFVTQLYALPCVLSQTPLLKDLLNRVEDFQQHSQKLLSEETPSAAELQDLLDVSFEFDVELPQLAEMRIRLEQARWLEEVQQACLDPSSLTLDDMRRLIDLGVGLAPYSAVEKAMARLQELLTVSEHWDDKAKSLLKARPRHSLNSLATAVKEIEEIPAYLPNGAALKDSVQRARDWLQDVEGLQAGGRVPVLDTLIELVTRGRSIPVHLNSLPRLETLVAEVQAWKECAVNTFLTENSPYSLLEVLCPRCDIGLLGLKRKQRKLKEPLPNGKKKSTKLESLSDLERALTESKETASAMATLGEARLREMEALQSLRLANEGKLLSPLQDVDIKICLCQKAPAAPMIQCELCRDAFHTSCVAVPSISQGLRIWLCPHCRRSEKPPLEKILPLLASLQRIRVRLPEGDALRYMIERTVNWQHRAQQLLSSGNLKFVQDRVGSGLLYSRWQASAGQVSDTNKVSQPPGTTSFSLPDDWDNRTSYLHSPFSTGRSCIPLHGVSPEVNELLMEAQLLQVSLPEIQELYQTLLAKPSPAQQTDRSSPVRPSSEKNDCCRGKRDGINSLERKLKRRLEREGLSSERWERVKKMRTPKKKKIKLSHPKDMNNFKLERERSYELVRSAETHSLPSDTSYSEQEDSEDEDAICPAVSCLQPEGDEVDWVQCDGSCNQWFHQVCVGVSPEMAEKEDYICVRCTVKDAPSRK
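Inhibition is measured as reduced NADH fluorescence generation from FDH coupling to formaldehyde release. Truncated KDM5BΔAP at 200 nM final acts on H3K4me3 peptide (12.5 µM in substrate mix) in pH 7.5 HEPES buffer with Tween-20, 30 min, room temperature.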
IP6K1 inh: IP6K1 kinase inhibition; Q92551; IP6K1 kinase, ADP-Glo luminescence, 2 h; stronger effect = lower value; activity change, % (series mostly up to about 58 µM); actives 0.81% (n = 140,000); AID 1645851; in the data active = activity change below about -25%; note: % is set by controls: 0 for no effect and ±100 for the full control effect
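ADP-Glo luminescence measures ADP made by human IP6K1 during a 2 h RT reaction with ATP/IP6 (mix at 1.3 mM/130 uM); top library doses 57.5 and 19.1 uM final.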
Active calls of the source: *; i = inactive; ? = inconclusive; . = no result shown; [ ] = dose if it differs, or a comment. Unless noted, calls come from the whole dose curve; as a rule, active = well fitted curve in the direction sought with a large enough effect; inconclusive = small, poorly fitted or top-dose-only effect, or another doubt; inactive = no such curve, though single readings can be large; an effect the other way counts as inactive or inconclusive.

SMILES	SNCA viab count	SNCA expr inhib	KDM5B inh	IP6K1 inh
O=C(NC1CC1)c1ccc2nnc(-c3ccc(F)cc3)n2c1	0.9%[87.6 µM]	7.6%[87.6 µM]	126µM*	-1.2
N#Cc1ccc(CN2CCC3(CC2)COc2ccccc2C(=O)N3)cc1	-2.2%	19.6%	i	15.7
Cc1ccc(NC(=O)c2cc3n(n2)CC(c2ccc(Cl)cc2)OC3)cc1F (centres undefined)	3.0%	-16.8%	28.2µM*	25.7
O=C(c1ccc2c(c1)OCO2)N1CCN(c2nnc3ccccn23)CC1	11.9%	-6.2%	25.1µM*	13.3
C[C@@H]1CCN(C(=O)CC#N)C[C@H]1N(C)c1ncnc2[nH]ccc12	-21.8%	?	.	.
O=C(CCNc1c(-c2cccc(F)c2)nc2cnccn12)NCc1ccccc1F	?	-2.7%	28.2µM*	4.0
Cn1ncc2c(C(=O)NCCCc3ccccc3)cc(-c3ccccc3C(F)(F)F)nc21	.	.	.	-2.6
Cc1ccc(-c2nc(CNC(=O)C3CCNC3)[nH]c2-c2ccccn2)cc1 (centres undefined)	4.4%	15.2%	i	-9.5
CCOc1ccccc1NC(=O)c1cc2c(N3CCSCC3)nc(C)cn2n1	2.2%	13.0%	28.2µM*	7.5
O=C1Nc2ccc(-c3cccc(C(F)(F)F)c3)cc2C(=O)N2CCN(C(=O)c3ccco3)C[C@@H]12	-26.5%	-29.6%	35.5µM*	-14.1
COCC(=O)N1CCc2nc(C)nc(-c3ccc(OC)cc3)c2C1	15.0%[87.6 µM]	23.7%[87.6 µM]	31.6µM*	12.1
CCOc1ccccc1C(=O)NCc1nnc2c(-c3nc(C4CC4)no3)cccn12	-5.0%	9.1%	i	2.7
O=C(NCCN1CCCC1)c1ccc(-c2ccc(N3CCSCC3)nc2)cc1	-14.2%	24.6%	25.1µM*	-7.1
O=C(c1ccccc1F)N1CCN(C(=O)c2nnn3c2COC(c2ccccc2)C3)CC1 (centres undefined)	-5.5%	?	i	2.4
COc1ccc2[nH]c(C(=O)NCC(=O)N3CCCCCCNC(=O)CC3c3ccccc3)cc2c1 (centres undefined)	-16.5%	-12.8%	15.8µM*	13.9
COc1cncc(N2CC3(COCC(=O)N(Cc4cccc(OC(F)(F)F)c4)C3)C2)c1	-5.9%[87.6 µM]	13.3%[87.6 µM]	28.2µM*	4.3
Cn1ncc2c(C(=O)NCc3cccc(Cl)c3)cc(-c3cccc(F)c3)nc21	.	.	.	4.7
Cc1noc(-c2ccc3c(c2)OCO3)c1C(=O)NCc1ccccc1	13.4%	8.8%	28.2µM*	1.6
COCCNCCCn1c(C(=O)CF)c(-c2ccc(C)cc2)c2c(N)ncnc21	-11.3%	-28.3%	.	.
Cc1nc(CN2CC3(CCN(C)C3)c3cc(C(=O)NCCc4ccccc4)ccc32)cs1 (centres undefined)	-1.9%	23.2%	28.2µM*	0.1
CN1CC(=O)N(c2ccccc2F)Cc2c(NCCc3ccc(Cl)cc3)ncnc21	-12.8%	?	25.1µM*	-4.3
CCOc1ccccc1C(=O)NC1CCN(c2cc(C(F)(F)F)nc(C)n2)CC1	-16.1%	-23.7%	i	-8.4
CNC(=O)c1ccc2c(c1)NC(C)(CNc1ccccc1)CO2 (centres undefined)	-4.3%[87.6 µM]	5.5%[87.6 µM]	?	-5.8
CCCc1noc(-c2cccn3c(CNC(=O)c4ccccc4Cl)nnc23)n1	12.9%	?	28.2µM*	-3.1
CNC(=O)c1cc(-c2cccnc2)cc2c1OCCN2Cc1cccnc1	-1.0%[87.6 µM]	3.0%[87.6 µM]	i	-24.9
SMILES	SNCA viab count	SNCA expr inhib	KDM5B inh	IP6K1 inh
CC(C)C(=O)NCc1ccccc1	.	.	i	.
COc1ccc(-c2cccc(C(=O)NCc3ccccc3F)c2)nn1	.	.	.	20.7
COc1cc(OC)cc(C(=O)N2CCC(c3nc(C4CCOC4)no3)CC2)c1 (centres undefined)	11.3%	8.4%	i	18.8
O=C(NCc1ccc(Cl)cc1)c1cn2cc(-c3ccc(F)cc3)sc2n1	-4.0%	21.2%	.	17.5
O=C1CCSc2ccc(C(=O)Nc3ccc(Oc4ccccc4)cc3)cc2N1	.	.	i	.
C=CCOc1ccc(NC(=O)c2ccc(Cl)cc2)cc1	.	.	i	.
CCc1ccc2c(c1)NC(c1ccc(C)o1)=NC(c1ccc(F)cc1)=N2	.	.	i	.
O=c1cc(N2CCOCC2)oc2c(-c3ccc(F)cc3)nccc12	-2.6%[87.6 µM]	-12.9%[87.6 µM]	35.5µM*	-6.1
O=C(Cc1c[nH]c2ncc(-c3cccc(F)c3)cc12)NCc1cccnc1	-14.1%[87.6 µM]	-27.1%[87.6 µM]	?	-2.5
O=C(c1ccccc1F)N1C[C@@H](CO)[C@H](c2nc(C3CC3)no2)C1	-11.9%	-13.1%	i	-8.9
O=C(c1cccs1)N1CCN(c2nnc3ccccn23)CC1	4.4%	-9.1%	22.4µM*	19.1
